GPT2 inh: Primary qHTS assay for inhibitors of Glutamate pyruvate transaminase 2 (GPT2); Recombinant GPT2, coupled pyruvate oxidase/HRP Amplex Red fluorescence; 0.25% of 100,000 active; AID 1671188, 2021; Alanine aminotransferase 2 (Homo sapiens), Q8TD30; Potency, µM (top dose mostly 57.7 µM), without a hit: top-dose activity change, negative = inhibition, usual class: inhibitors; note: % is set by controls: 0 for no effect and ±100 for the full control effect; nearly all actives have a fitted effect of over 60% in size
Target sequence (Q8TD30 whole entry, looked up): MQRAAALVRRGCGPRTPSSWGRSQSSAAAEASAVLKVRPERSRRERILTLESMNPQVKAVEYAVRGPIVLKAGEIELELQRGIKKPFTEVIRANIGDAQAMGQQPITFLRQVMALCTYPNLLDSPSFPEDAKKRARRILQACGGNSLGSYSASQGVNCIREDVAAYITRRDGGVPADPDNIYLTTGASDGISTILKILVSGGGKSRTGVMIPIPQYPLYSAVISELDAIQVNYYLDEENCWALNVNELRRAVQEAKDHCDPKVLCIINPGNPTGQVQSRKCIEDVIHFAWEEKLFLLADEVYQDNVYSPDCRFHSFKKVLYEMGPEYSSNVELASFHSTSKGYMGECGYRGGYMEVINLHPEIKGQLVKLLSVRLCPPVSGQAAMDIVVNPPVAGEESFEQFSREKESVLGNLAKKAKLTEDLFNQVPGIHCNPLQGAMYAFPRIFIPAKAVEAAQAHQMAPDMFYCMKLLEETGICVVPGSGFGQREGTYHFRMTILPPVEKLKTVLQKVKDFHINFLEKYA
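Inhibition is scored from Amplex Red fluorescence generated when pyruvate oxidase and HRP act on pyruvate released by GPT2. Reactions contain 10ng/uL enzyme, 250uM a-KG and 2mM L-alanine and run 30 min at room temperature.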
hNpr1 antagonist: Natriuretic polypeptide receptor (hNpr1) antagonism - Primary qHTS | Atrial natriuretic peptide receptor 1 (Homo sapiens), P16066 | HEK293 hNpr1 GloSensor cGMP, ANP-stimulated luminescence | Potency, µM (titrated, usually from 46.3 µM), inactives show at the top dose activity change, negative = inhibition, actives largely listed as inhibitors | 1.6% of 76,000 active | AID 1347048, 2019; calls by dose curve; note: % is set by controls: 0 for no effect and ±100 for the full control effect; nearly all actives have a fitted effect of over 60% in size
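HEK293 cells stably expressing human Npr1 and cGMP GloSensor pGS-40F, loaded 2 h with 2% GloSensor reagent, given compound 30 min at room temperature. Luminescence read before and 20 min after 0.1 nM hNppA.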
NIH3T3 tox: Cytotoxic Profiling in NIH 3T3 Cell Line of Diverse Libraries Using Quantitative High-Throughput Screening | NIH 3T3 viability, CellTiter-Glo ATP luminescence, 48-72 h | Potency, µM (highest dose often 96.7 µM), for inactives: at the top dose activity change, negative = cytotoxicity, most hits filed as inhibitors | 4.3% of 94,000 active | AID 1345082, 2018; note: % is set by controls: 0 for no effect and ±100 for the full control effect; nearly all actives have a fitted effect of over 55% in size
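Mouse fibroblast NIH 3T3 cells, 400 per well, received compound via pintool and were incubated for 48 or 72 hr prior to CellTiter-Glo ATP luminescence measurement.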
HEK cytotox: Cytotoxic Profiling in HEK 293 Cell Line of Diverse Libraries Using Quantitative High-Throughput Screening | Potency, µM (top dose mostly 115 µM), for the others: at the highest dose activity change, negative = cytotoxicity, most hits filed as inhibitors | HEK 293 viability, ATP luminescence (CellTiter-Glo), 48-72 h | 6.6% of 94,000 active; note: % is set by controls: 0 for no effect and ±100 for the full control effect; nearly all actives have a fitted effect of over 60% in size
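Cells seeded first (HEK 293, 250 cells/well), then compound added by pintool. Incubation ran 48 or 72 hr at 37 degree Celsius. CellTiter-Glo was added and luminescence imaged after 10 min at room temperature.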
FLuc inh-1: Firefly luciferase inhibition profiling of diverse chemical library using quantitative high-throughput screening. Luciferin 4-monooxygenase (Photinus pyralis), P08659. purified P. pyralis luciferase, luminescence, biochemical. Potency, µM (doses to about 115 µM), hits mostly inhibitors. 2.5% of 76,000 active; note: % is set by controls: 0 for no effect and ±100 for the full control effect; nearly all actives have a fitted effect of over 65% in size
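Luminescence read by CCD imaging after purified firefly luciferase (10nM final) was added to substrate buffer holding 10uM D-luciferin and 10uM ATP, pH 7.5, pre-dosed with compound.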
FLuc SDR no ATP: Firefly luciferase (FLuc-C-HiBiT) SDR gain of signal screen - without ATP; Purified FLuc-C-HiBiT, Nano-Glo HiBiT luminescence, no ATP; shares compounds with FLuc inh-1; 7.8% of 1,300 active; AID 1963318, 2024; Potency, µM (top dose mostly 32.7 µM), for inactives: at the highest dose activation (signal gain), most hits filed as activators; note: nearly all actives have a fitted effect of over 55% in size
FLuc SDR ATP: Firefly luciferase (FLuc-C-HiBiT) SDR gain of signal screen - plus ATP; purified FLuc-C-HiBiT + ATP, HiBiT complementation luminescence; Potency, µM (highest dose often 32.7 µM), without a hit: at the highest dose activation (gain of signal), actives largely listed as activators; shares compounds with FLuc inh-1; 8.7% of 1,300 active;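 note: signal reports ligand binding via conformational change of the enzyme rather than luciferase catalysis; % of control where 0% means no effect; nearly all actives have a fitted effect of over 55% in size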
FLuc inh-2: Firefly luciferase (FLuc-C-HiBiT) enzymatic inhibition screen - Functional assay | shares compounds with FLuc inh-1 | purified FLuc-C-HiBiT enzyme, luciferin luminescence | Potency, µM (titrated, usually from 32.7 µM), for the others: at the highest dose activity change, negative = inhibition, most hits filed as inhibitors | 42% of 1,300 active | AID 1963320, 2024; note: % is set by controls: 0 for no effect and ±100 for the full control effect; nearly all actives have a fitted effect of over 70% in size
* = called active by the depositor; i = inactive; ? = inconclusive; nt = no result shown; [ ] = another dose, or the depositor's remark. Only some compounds are listed: those with a hit (about 10% of all), similar ones and a draw of the others. Unless noted, calls come from the whole dose curve; as a rule, active = well fitted curve in the direction sought with a large enough effect; inconclusive = small, poorly fitted or top-dose-only effect, or another doubt; inactive = no such curve, though single readings can be large; an effect the other way counts as inactive or inconclusive. Potency is the fitted concentration of half-maximal effect.

SMILES | GPT2 inh | hNpr1 antagonist | NIH3T3 tox | HEK cytotox | FLuc inh-1 | FLuc SDR no ATP | FLuc SDR ATP | FLuc inh-2
O=C(NCCc1ccccc1)C1CCN(C(=O)c2ncn3c2COC(c2ccccc2)C3)CC1 (stereo unspecified) | i | 0% | i | 0% | 3.2µM* | 11% | ? | 2.5µM*
O=C(Nc1ccccc1F)c1ccc(-c2ccccc2)s1 | nt | nt | nt | nt | nt | 21% | ? | ?
CCOc1ccc(Nc2nc(-c3ccccc3)no2)cc1 | i | 10µM* | 18µM* | -73% | 0.79µM* | 16% | 17% | 5µM*
CCCc1ccc(OCc2ccc(C(=O)Nc3ccccc3C(=O)OC)o2)cc1 | nt | nt | nt | nt | nt | 12% | ? | ?
CC(C)c1cnc(N2CCC(COc3ccc4c(cnn4CCC(=O)O)c3)CC2)nc1 | 4%[88.5 µM] | 1%[70.6 µM] | ? | ? | 14µM* | 15%[49.3 µM] | 9%[49.3 µM] | ?
Cc1cc(C)cc(Nc2nc(-c3ccccc3F)no2)c1 | i | ? | 45µM* | 40µM* | 1.6µM* | 16% | 14% | 6.2µM*
CC(=O)Nc1cccc(-c2ccc(COc3ccc4c(cnn4CCC(=O)O)c3)cc2)c1 | i | -13%[70.6 µM] | ? | ? | 0.71µM* | ? | ? | 1µM*
COCCNC(=O)C1CCN(c2nccc(Nc3ccccc3Cl)n2)CC1 | -1% | nt | ? | ? | nt | nt | nt | nt
Fc1cccc(-c2cnc([C@@H]3COCCN3C3CCCCC3)[nH]2)c1 | 5%[88.5 µM] | 5%[70.6 µM] | -23%[138 µM] | ? | i | nt | nt | nt
CNC(=O)c1cccc(-c2cnc(Nc3ccc(Cl)cn3)c3c2CCO3)c1 | 1%[88.5 µM] | ? | ? | ? | 3.2µM* | 18%[49.3 µM] | 17%[49.3 µM] | ?
O=S(=O)(c1cccs1)N1CCN(c2ccc3nnc(C4CC4)n3n2)CC1 | nt | nt | ? | -29% | nt | nt | nt | nt
CCc1cccc(NC(=O)c2cc(-c3ccc[nH]3)n[nH]2)c1 | i | 2% | -14% | -5% | 8.9µM* | 12% | 8% | ?
c1ccc(-c2cnc(Nc3ccc4c(c3)OCCO4)c3c2CCO3)cc1 | 4%[88.5 µM] | ? | ? | ? | 2.8µM* | 13%[49.3 µM] | 11%[49.3 µM] | 16µM*
COC[C@@H]1[C@H](C(=O)NCc2ccccc2OC)CCC(=O)N1C | i | nt | 2% | i | nt | nt | nt | nt
c1ccc(-c2noc(-c3cncnc3N3CCN(C4CCCCC4)CC3)n2)cc1 | -10% | -2% | -25% | ? | i | nt | nt | nt
O=C(Nc1ccc2c(c1)OCCO2)C1CN(S(=O)(=O)C2CC2)CC12CCCCC2 (stereo unspecified) | i | ? | -22% | ? | 1.1µM* | ? | ? | 4.4µM*
Cc1ccc(-c2noc(-c3nc(C(C)C)no3)n2)cc1 | -10% | -20% | -5% | -10% | 7.1µM* | 10% | 11% | ?
COc1ccc(-c2cc(N3CCCC(NC(=O)c4cc(OC)cc(OC)c4)C3)n[nH]2)cc1 (stereo unspecified) | i | -19% | ? | ? | 5.6µM* | 25% | 17% | ?
O=C(NC1CCN(c2ccc3nnc(-c4ccccc4)n3n2)CC1)c1cccc(Cl)c1 | nt | nt | ? | -26% | nt | nt | nt | nt
COc1cccc(Nc2ncc(-c3cccnc3)c3c2OCC3)c1 | i | -29%[70.6 µM] | ? | 100µM* | 14µM* | 21%[49.3 µM] | 14%[49.3 µM] | ?
CC(=O)N1CCNc2cc(-c3cccc(F)c3)ncc2C1 | nt | nt | nt | nt | nt | 21%[65.7 µM] | 16%[65.7 µM] | ?
CC(=O)N1CCCC(N2C(=O)c3c(c(C)nn3-c3ccccc3)C2C2CC2)C1 (stereo unspecified) | nt | nt | ? | -11% | nt | nt | nt | nt
COc1ccc(-c2cc(N3CCCC(NC(=O)c4ccc(F)c(F)c4)C3)n[nH]2)cc1 (stereo unspecified) | -30% | -21% | ? | ? | ? | nt | nt | nt
O=C(c1cc(-c2ccccc2O)on1)N1CCCCC1 | nt | nt | nt | nt | nt | 24% | 16% | ?
CCS(=O)(=O)c1ccccc1C(=O)Nc1ccc(-c2nc3ccccc3s2)cc1 | nt | nt | nt | nt | nt | 19% | 8% | -9%
SMILES | GPT2 inh | hNpr1 antagonist | NIH3T3 tox | HEK cytotox | FLuc inh-1 | FLuc SDR no ATP | FLuc SDR ATP | FLuc inh-2
CNC(=O)C1(N2CCC[C@H]2C(=O)NCc2ccccc2)CCCCC1 | -4%[88.5 µM] | 1%[70.6 µM] | i | 3%[172 µM] | i | nt | nt | nt
COc1ccc(CN2C=C(C(=O)OCc3nc(-c4ccc(F)cc4)no3)C(C)=NS2(=O)=O)cc1 | i | ? | ? | ? | i | nt | nt | nt
CCOc1ccc(C(=O)Nc2ccc(-c3nc4ccccc4s3)c(C)c2)cc1OCC | nt | nt | nt | nt | nt | 18% | 11% | -10%
Clc1ccc(-c2cnc3n2C[C@H](CNCc2cccnc2)OC3)cc1 | i | -12%[70.6 µM] | ? | ? | i | nt | nt | nt
CC(C)(O)CCc1ccc(C(=O)NCCSc2ccccn2)cc1 | 3% | -15% | -36% | ? | 2.8µM* | 16% | 19% | ?
O=C(CCCc1c[nH]c2ccccc12)NCC(=O)N1CCCCCNC(=O)CC1c1ccccc1 (stereo unspecified) | -2% | 7% | i | i | i | nt | nt | nt
O=C(O)c1ccc(-c2noc(-c3cccc(Cl)c3)n2)cc1 | nt | nt | nt | nt | nt | ? | ? | 7µM*
CC(NC(=O)c1cccc2c1CCN2C(=O)Nc1ccccc1)c1cccnc1 (stereo unspecified) | i | -28% | -21% | ? | 6.3µM* | 18% | 3.1µM* | 1.8µM*
